Most compounds without a hit are left out; they make up all but 2.4% or so of the library.
D2 PAM-1 – positive allosteric modulators of human D2 dopamine receptor. 340,000 compounds, 0.34% hits. potentiation, % at 10 µM. HEK293 T-REx D2, calcium flux, EC20 dopamine potentiation;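 active means potentiation over 3 SD above the plate norm, cut at about 30% in these data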; further: 0% is about no effect
Target sequence (P14416 whole entry, looked up): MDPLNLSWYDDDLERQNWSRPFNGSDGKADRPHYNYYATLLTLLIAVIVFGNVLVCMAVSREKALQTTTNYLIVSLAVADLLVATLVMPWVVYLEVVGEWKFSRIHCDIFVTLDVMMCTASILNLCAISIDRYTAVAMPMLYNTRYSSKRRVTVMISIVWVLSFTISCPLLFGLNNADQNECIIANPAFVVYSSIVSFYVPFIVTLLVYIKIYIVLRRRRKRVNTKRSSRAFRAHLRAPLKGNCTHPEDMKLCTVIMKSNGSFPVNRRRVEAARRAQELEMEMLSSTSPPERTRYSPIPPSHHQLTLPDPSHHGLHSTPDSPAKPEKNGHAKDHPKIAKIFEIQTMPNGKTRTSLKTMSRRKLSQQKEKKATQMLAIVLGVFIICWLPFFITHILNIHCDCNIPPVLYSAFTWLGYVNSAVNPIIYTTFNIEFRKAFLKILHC
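Tetracycline-induced Hek293 Trex D2 cells, force-coupled to calcium, loaded with no-wash calcium dye. Compound added with 180 s kinetic read for agonism, then EC20 dopamine and a further 180 s read for potentiation.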
D2 antag – antagonists of human D2 dopamine receptor; HEK293 TREx D2 cells, calcium flux, dopamine EC80; inhibition, % at 10 µM; 340,000 compounds, 2% hits; AID 485344; in the data active means inhibition above about 30%; inactive means below that, where a call was filed; further: 0% is about no effect
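Inhibition of EC80 dopamine-driven calcium flux, recorded kinetically, defines activity here; cells are a tetracycline-induced HEK293 T-REx line expressing force-coupled D2.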
D2 ag-1 – agonists of human D2 dopamine receptor; HEK293 T-REx D2 cells, calcium flux agonist mode; activation, % at 2 µM; AID 485358; P14416; 340,000 compounds, 0.53% hits;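 active means activation over 3 SD above normal in the single-dose calcium agonist read, cut at about 30% in these data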; further: 0% is about no effect
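HEK293 Trex D2 cells, tetracycline-induced, o/n 30 C 5% CO2; no-wash Ca dye, RT 30–90 min; 10-cycle baseline, 23 nl cpd added, kinetic Ca read 180 s; agonist hits = positive Ca response.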
D2 PAM-2 – human D2 receptor positive allosteric modulation. potentiation, % (test concentration not listed). AID 624464. 360,000 compounds, 0.23% hits. DiscoveRx D2 beta-arrestin cells, luminescence, 90 min; 100% = 57 uM dopamine signal. P14416; in the data active means potentiation above about 50%
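D2 cells co-treated with compound plus 50 nM dopamine (EC20) for 90 min at 37 deg C to detect potentiation. Beta-arrestin recruitment was read as enzyme-fragment luminescence after 1 h at ambient temperature. Full response was set by 57 uM dopamine.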
D2 ag-2 – agonists of human D2 dopamine receptor (beta-arrestin); P14416; activation, % (concentration not given with the values); 360,000 compounds, 0.084% hits; DiscoveRx PathHunter D2 beta-arrestin, luminescence, 90 min; 100% = 57 uM dopamine signal; AID 624465; in the data active means activation above about 40%
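DiscoveRx PathHunter D2 beta-arrestin cells (2,100/well) attached overnight, then compound-stimulated 90 min at 37 C in HBSS/10 mM HEPES/0.1% Tween-20 buffer; beta-galactosidase complementation read by luminescence after 1 h at ambient temperature. Dopamine 57 uM final (EC100) as control.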
* marks the source's active call; other numbers are inactive results; · = no result given.

SMILES	D2 PAM-1	D2 antag	D2 ag-1	D2 PAM-2	D2 ag-2
COc1ccc(-c2cc(C(F)(F)F)nc(N3CCN(C)CC3)n2)cc1	-18	39*	0	-39	-2
CC(C)N1CCN(Cc2cccs2)CC1CCO (centres undefined)	·	·	·	-2	0
COc1ccc(N(C(=O)c2ccccc2OC(C)=O)C(C)C2CC2)cc1 (centres undefined)	-25	30*	-1	-4	-2
CCOc1ccc(NC(=O)CSc2nc3ccsc3c(=O)n2C(C)CC)cc1 (centres undefined)	-3	·	0	·	·
COc1ccc(Cl)cc1NC(=O)C(C)N1CCN(c2ccccn2)CC1 (centres undefined)	-10	-1	31*	-4	-5
COc1ccc(C(C)=O)c(OC(=O)c2ccc(OC)c(OC)c2)c1	36*	-2	1	-4	-3
Cc1ccc(CNc2ccc(N3CCOCC3)cc2)s1	-10	8	-1	18	2
O=C(Nc1cccc(S(=O)(=O)NC2=NCCCCC2)c1)c1cc(-c2ccncc2)nc2ccccc12	6	-4	2	98*	-3
COc1cccc(C(=O)Nc2cccc(C(=O)OCc3cc(=O)n4nc(C5CC5)sc4n3)c2)c1	2	·	-1	·	·
CCCCC(=O)Nc1ccc2oc(-c3ccncc3)nc2c1	·	·	·	-8	-2
O=C1NC2(CCOc3ccccc32)C(=O)N1CC(=O)N(Cc1ccccc1)C1CCS(=O)(=O)C1 (centres undefined)	24	40*	-1	5	-2
C=CCNc1nc(C(=O)OCC(=O)Nc2c(Cl)cccc2C(F)(F)F)cs1	-4	36*	0	-1	2
O=C(Nc1ccccc1-c1ccccc1)NC1CC2CCCC(C1)N2Cc1ccc(F)cc1 (centres undefined)	-25	52*	0	-25	-1
CCS(=O)(=O)N1CCc2cc(C(=O)N3CCN(c4cccc(C(F)(F)F)c4)CC3)ccc21	-9	·	-1	·	·
CCc1ccc(NC(=O)c2sc(-n3nc(C)c(CCC(C)C)c3C)nc2C)cc1	-1	·	-2	·	·
NC(=O)C1CCN(S(=O)(=O)c2cc3c4c(c2)CCN4C(=O)CC3)CC1	3	30*	0	4	-6
COc1cccc(C(=O)NC2CC3CCCC(C2)N3Cc2ccc(F)cc2)c1 (centres undefined)	·	·	·	-22	-1
CCCCc1nn2c(=O)cc(COC(=O)CNC(=O)c3ccccc3C)nc2s1	-4	·	0	·	·
Cc1cc(OCC(=O)NCCN2CCOCC2)c2c(C)c(C)c(=O)oc2c1	33*	-9	0	-2	-2
CCCCc1ccc(NC(=S)NCCc2ccc(F)cc2)cc1	-25	30*	0	-11	0
Cc1ccc(C)c(Cn2c(CO)nc3ccccc32)c1	15	-19	-1	-8	-3
Cc1ccc(C(C)C)c(OCC(=O)NCC2(N(C)C)CCCCC2)c1	-23	·	-1	·	·
Cc1ccccc1C(=O)NC1CC2CCCC(C1)N2Cc1ccc(Cl)cc1 (centres undefined)	-23	76*	1	-27	-7
CCCc1nc2ccc(NC(=O)NCCC(=O)OCC)cc2c(=O)n1Cc1cccc(Cl)c1	4	-16	0	3	0
CCc1cccc(NC(=O)CN(C)S(=O)(=O)c2ccc3c(c2)n(C)c(=O)c(=O)n3C)c1	-5	·	-1	·	·
SMILES	D2 PAM-1	D2 antag	D2 ag-1	D2 PAM-2	D2 ag-2
CC(C)c1nn2c(=O)cc(COC(=O)c3cccc(NC(=O)c4ccccc4F)c3)nc2s1	2	·	1	·	·
CCOc1ccccc1NC(=O)NNS(=O)(=O)c1ccc([N+](=O)[O-])cc1	5	-5	0	18	-4
Cc1cccc(NC(=S)N(CCCN2CCOCC2)Cc2ccccn2)c1	-6	40*	1	-12	-3
Cc1ccc2c(CNCCc3ccco3)c(C(=O)O)n(Cc3ccc(F)cc3)c2c1	3	·	0	·	·
O=C(CSc1ccccn1)Nc1cccc2ccccc12	34*	14	0	11	1
COc1cc(C2CC(=O)Oc3c(C(CCN4CCCC(C)C4)c4ccc(N(C)C)cc4)c(OC)cc(OC)c32)cc(OC)c1OC (centres undefined)	-18	44*	0	-24	1
NC(=O)c1c(NC(=O)c2noc3c2CCCC3)sc2c1CCCC2	7	·	0	·	·
COc1ccc(-n2cc(C(=O)N(CCN(C)C)Cc3ccccc3)c3ccccc3c2=O)cc1	-7	·	1	·	·
O=C1C2CCCCN2C(=O)N1CCCCN1CCN(c2cccc(Br)c2)CC1 (centres undefined)	-26	87*	40*	-1	-1
COc1cccc(/C=N/NC(=O)CNC(=O)/C=C\c2ccccc2)c1O	-16	54*	0	2	3
Cc1ccccc1C(=O)NCCNc1ccc([N+](=O)[O-])cc1	0	33*	0	-6	-4
Cc1cccc(OCCN2CCOCC2)c1C	-12	41*	24	-1	-1
O=C(c1ccc(F)cc1)C1CCN(C(=S)Nc2ccc(F)cc2)CC1	7	47*	1	-14	-1
CCOc1ccc(NC(=O)c2cc3c(n(-c4ccc(OC)cc4)c2=O)CC(C)(C)CC3=O)cc1	16	·	0	·	·
Cc1ccc(NC(=O)Cn2nnc(C(=O)NCc3ccco3)c2N)cc1	1	-13	0	-12	-2
c1ccc(Cn2c[n+](Cc3ccccc3)cn2)cc1	-6	43*	1	-5	-3
COc1ccc(OC)c(CN2CCN(C(=O)c3ccc(F)cc3)CC2)c1	4	41*	1	-27	-4
Cc1ccc(C)c(OCC(O)CN2CCC(Cc3ccccc3)CC2)c1 (centres undefined)	0	47*	0	-16	-7
COc1nc(C)ccc1-c1noc(-c2ccncc2)n1	38*	-20	0	-8	-1
FC(F)Sc1ccc(NC(=S)NC2CCCCC2)cc1	-4	-17	8	-21	0
O=C(CSc1nnc(NC(=O)c2cccc(F)c2)s1)NCC1CCCO1 (centres undefined)	11	·	·	-3	-1
COc1cccc(CNC(=O)CCC2CCCN(C/C=C/c3ccccc3OC)C2)c1 (centres undefined)	-17	32*	1	-32	-2
COc1cccc(N2CCN(C3OC(=O)c4ccccc43)CC2)c1 (centres undefined)	4	30*	-2	-1	0
CN1C(=O)c2[nH]nc(-c3ccc(F)cc3)c2C1c1cccc(O)c1 (centres undefined)	16	·	2	·	·
CCOC(=O)C1=C(C)NC2=C(C(=O)CCC2)C1c1coc2ccccc2c1=O (centres undefined)	6	-7	1	-5	-2
CN(Cc1ccccc1)C(=O)CC(=O)N(C)Cc1ccccc1	34*	7	0	0	1

Screening data (PubChem BioAssay)
